Source: PubChem (Johns Hopkins Ion Channel Center)
Shown are actives, neighbours in structure and some others; about 1.6% of the full set was active somewhere.
KCNQ2 inh: blocks the rat KCNQ2 potassium channel. O88943. AID 2156. CHO-K1 KCNQ2, FluxOR thallium flux, 20 min; stronger effect = lower value. B-score at 10 µM. 1.1% of 310,000 active;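 active = fluorescence ratio B-score at most minus 3 library SDs, with starting brightness B-score within 2 library SDs, cut at about -5.5 in these data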
KCNQ2 pot: potentiators of rat KCNQ2 potassium channel; CHO-K1 KCNQ2, FluxOR thallium flux fluorescence; stronger effect = higher value; B-score at 10 µM; 0.54% of 310,000 active; AID 2239;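 active = fluorescence ratio B-score at least 3 SD of library B-scores, with initial fluorescence B-score within 3 of them, cut at about 5.3 in these data; same plate scores as AID 2156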;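 also: B-score of peak minus minimum over baseline fluorescence ratio after K+ and Tl+ stimulus; positive B-score means potentiation of KCNQ2 with more thallium influx and brighter signal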
Kir21 confirm: confirmation of mouse Kir2.1 potassium channel inhibitors | Tl flux remaining, % of negative control (stronger effect = lower value), % at 10 µM | 41% of 2,300 active | AID 2032 | shares compounds with KCNQ2 pot | Kir2.1-expressing cells, FluxOR thallium flux fluorescence; stronger effect = lower value;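 active = Primary-screen hit whose thallium flux fell at least 3 control SD below untreated wells in both duplicates, with normal baseline fluorescence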;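 also: 0% = blank wells without stimulus and 100% = stimulated no-compound controls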
HEK293 Tl flux: parental HEK293 activity in Kir2.1 inhibitor counter-screen; shares compounds with KCNQ2 pot; parental HEK293 cells, FluxOR thallium flux fluorescence; 0% = unstimulated blank wells; FluxOR signal as % of negative control (100 = no effect), % at 10 µM; 19% of 2,300 active;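 active = dye signal at least 3 control SD above or below untreated wells in both duplicates, raw fluorescence within 3, either direction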;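 also: percent is based on the flux ratio of peak minus minimum fluorescence over baseline F0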
CHO-K1 Tl ctr: parental CHO-K1 activity in KCNQ2 potentiator counter-screen; shares compounds with KCNQ2 pot; 43% of 1,200 active; parental CHO-K1 cells, FluxOR thallium flux fluorescence; zero = vehicle mean+3SD, 100% = vehicle-minus-blank window; AID 2282; activity increase over 3SD of controls, % at 10 µM;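 active = signal rise of at least 3 SD above the untreated control mean, in both duplicate wells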;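 also: counter screen of KCNQ2 potentiator hits so any rise reflects channel-independent effects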
KCNQ1 pot spec: human KCNQ1 counter-target activity of KCNQ2 potentiators; shares compounds with KCNQ2 pot; CHO KCNQ1 stable, FluxOR thallium flux fluorescence; beyond 3SD, as % of vehicle-control signal; 28% of 1,200 active; activation over 3SD threshold, % at 10 µM; AID 2283;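 active = fluorescence ratio rise of at least 3 SD of vehicle wells above their mean, in both replicate wells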;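 also: 0% = vehicle mean plus 3 SD and 100% = vehicle minus unstimulated blank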
KCNQ2 pot conf: rat KCNQ2 channel potentiator confirmation | potentiation, less the hit threshold, % at 10 µM | 68% of 1,200 active | CHO-KCNQ2 cells, FluxOR thallium flux fluorescence | shares compounds with KCNQ2 pot;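 active = fluorescence ratio rising 3 SD or more over the vehicle control mean in both replicates, plus primary screen hit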;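 also: peak minus minimum thallium fluorescence divided by baseline after K/Tl stimulus; 0% = vehicle mean plus 3 SD and 100% = vehicle minus unstimulated blank difference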
Kir21 spec: mouse Kir2.1 off-target activity of KCNQ2 potentiators; shares compounds with KCNQ2 pot; HEK293 Kir2.1, FluxOR thallium flux fluorescence; activity over 3SD threshold, % at 10 µM; 2% of 1,200 active; AID 2345;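 active = fluorescence ratio rise of at least 3 SD above the vehicle-control mean, seen in both replicates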;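 also: 0% = vehicle mean plus 3 SD and 100% = vehicle minus no-stimulus blank window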
KCNQ2 W236L pot: potentiates the retigabine-insensitive rat KCNQ2 W236L mutant channel. 10% of 940 active. CHO KCNQ2-W236L, automated patch clamp current. current increase over 3SD of negative controls (%), stronger effect = higher value, % at 25 µM. shares compounds with KCNQ2 pot;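 active = current increase at least 3 SD of the untreated controls above them in both duplicate recordings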
Target sequence (O88943 whole entry W236L, looked up): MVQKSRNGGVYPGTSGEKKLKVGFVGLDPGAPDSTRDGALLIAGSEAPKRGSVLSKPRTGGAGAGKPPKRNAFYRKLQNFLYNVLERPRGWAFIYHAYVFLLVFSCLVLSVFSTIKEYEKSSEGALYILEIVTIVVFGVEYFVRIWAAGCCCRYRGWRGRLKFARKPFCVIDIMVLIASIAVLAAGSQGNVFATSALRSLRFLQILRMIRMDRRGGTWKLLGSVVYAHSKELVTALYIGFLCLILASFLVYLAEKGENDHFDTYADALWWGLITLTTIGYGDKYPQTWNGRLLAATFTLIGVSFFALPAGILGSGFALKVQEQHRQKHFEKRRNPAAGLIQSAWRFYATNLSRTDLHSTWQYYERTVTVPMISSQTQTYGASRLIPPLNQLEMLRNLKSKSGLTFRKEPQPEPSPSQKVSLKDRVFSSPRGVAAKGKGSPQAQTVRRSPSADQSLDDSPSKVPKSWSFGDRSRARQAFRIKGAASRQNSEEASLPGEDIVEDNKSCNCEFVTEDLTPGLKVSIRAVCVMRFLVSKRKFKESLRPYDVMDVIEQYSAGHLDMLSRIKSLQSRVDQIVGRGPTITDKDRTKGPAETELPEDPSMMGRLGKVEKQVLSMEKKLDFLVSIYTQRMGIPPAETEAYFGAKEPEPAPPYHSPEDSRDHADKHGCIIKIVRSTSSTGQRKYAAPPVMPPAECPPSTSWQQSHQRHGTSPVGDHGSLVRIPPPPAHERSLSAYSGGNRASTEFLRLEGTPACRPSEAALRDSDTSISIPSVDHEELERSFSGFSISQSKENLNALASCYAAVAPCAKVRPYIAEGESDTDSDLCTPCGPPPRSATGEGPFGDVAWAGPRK
Active calls of the source: *; i = inactive; . = no result given.

SMILES | KCNQ2 inh | KCNQ2 pot | Kir21 confirm | HEK293 Tl flux | CHO-K1 Tl ctr | KCNQ1 pot spec | KCNQ2 pot conf | Kir21 spec | others
COCCN1C(=S)N[C@@H](c2cccc(F)c2)C(C(=O)OC)=C1C | i | . | 41%* | i | . | . | . | .
Cc1cc(C)c2nc(SC3CCOC3=O)cc(C)c2c1 (configuration not stated) | i | 0.27 | . | . | . | . | . | .
C(=N\Nc1nc2ccccc2s1)/c1ccccn1 | i | 11* | i | i | -8 | -15 | 44* | -34 | KCNQ2 W236L pot=i
CC(C)CC(CO)N1CCN(C(=O)c2ccc(Cl)c(Cl)c2)CCC1=O (configuration not stated) | i | 1 | . | . | . | . | . | .
COC(=O)CSc1nnc(CSc2nc(C)cc(C)n2)n1Cc1ccco1 | i | . | . | . | . | . | . | .
COc1ccc(-c2nc(=S)c3ccc4ccccc4c3[nH]2)cc1 | i | 20* | i | 152%* | -16 | -48 | 23* | -31 | KCNQ2 W236L pot=i
O=c1c2[nH]cnc2n(-c2cccc(F)c2)c(=O)n1Cc1ccccc1 | i | 0.28 | . | . | . | . | . | .
CCc1ccc(CNC(=O)c2ccc3nc(C4CCCCC4)oc3c2)nc1 | i | 17* | . | . | -11 | 17* | 9.2* | -45 | KCNQ2 W236L pot=i
O=C(CC(NC(=O)c1ccccc1Cl)c1ccccc1)NCCc1ccc(Cl)cc1 (configuration not stated) | i | . | . | . | . | . | . | .
CCOC(=O)N1CCN(C(=O)c2ccc(CS(=O)(=O)c3ccccc3OC)o2)CC1 | i | 0.24 | . | . | . | . | . | .
Cc1cc(O)c(C(C)C)cc1NS(=O)(=O)c1ccccc1 | i | . | 45%* | i | . | . | . | .
Cc1ccccc1CC(=O)NC1CCCc2ccccc21 (configuration not stated) | i | . | . | . | . | . | . | .
COc1cc(NC(=O)c2ccco2)c(C(=O)OCC(=O)c2c[nH]c3ccccc23)cc1OC | i | 0.13 | . | . | . | . | . | .
COC(=O)[C@@H]1CC[C@H](C)[C@@H](c2ccc(C)cc2)N1C(=O)c1ccc(/C=N/OC[C@@H](O)COCc2ccco2)cc1 | i | . | . | . | . | . | . | .
OCCc1c[nH]c2ccc(C(F)(F)F)cc12 | i | 1.7 | . | . | . | . | . | .
CCN1CCN(C(=O)c2cccc(OC3CCN(S(C)(=O)=O)CC3)c2)[C@@H](C)C1=O | i | 1.2 | . | . | . | . | . | .
CC1Oc2ccccc2N(CC(=O)N2CCCCCC2)C1=O (configuration not stated) | i | 0.03 | . | . | . | . | . | .
Cc1ccc(NC(=O)c2cc(-c3ccc(C)o3)nc3ccccc23)cc1 | i | . | . | . | . | . | . | .
O=c1nc(SCc2ccccc2Cl)nc(-c2ccc(Cl)cc2)[nH]1 | i | 11* | i | 148%* | 13* | -9 | 6.1* | -34 | KCNQ2 W236L pot=i
COc1cc(OC)c(NS(=O)(=O)c2cc(Br)cnc2N)cc1Cl | i | 0.48 | 72%* | 72%* | . | . | . | .
Cc1ccc(S(=O)(=O)N2CCC(C(=O)N3CCCC3C(=O)N[C@@H](CC(C)C)C(=O)NCC(N)=O)CC2)cc1 (some centres not stated) | i | 1.3 | . | . | . | . | . | .
CCCOP(=O)(OCCC)C(Nc1ccc(C(=O)O)cc1)c1ccccc1 (configuration not stated) | i | 0.14 | . | . | . | . | . | .
CCOC(=O)c1c(C)[nH]c(C)c1S(=O)(=O)N(C)CC(=O)Nc1cccc(C)c1 | i | 1.2 | . | . | . | . | . | .
COc1cccc(/C=N/n2c(SC)nnc2-c2ccccc2)c1O | i | 5.3* | i | i | -24 | -4 | -13 | -29
O=C(NC12CC3CC(CC(C3)C1)C2)N1CCN(C(=O)c2ccco2)CC1 | i | 0.26 | . | . | . | . | . | .
SMILES | KCNQ2 inh | KCNQ2 pot | Kir21 confirm | HEK293 Tl flux | CHO-K1 Tl ctr | KCNQ1 pot spec | KCNQ2 pot conf | Kir21 spec | others
COc1ccc(CCNC(=O)Cc2ccsc2)cc1 | i | 0.45 | . | . | . | . | . | .
O=C(Nc1cccc2ccccc12)NC(Cc1ccccc1)C(=O)O (configuration not stated) | i | 0.95 | . | . | . | . | . | .
Cc1ccc(NC(=O)c2cnccn2)nc1 | i | 0.06 | . | . | . | . | . | .
O=C(Nc1ccc([N+](=O)[O-])cc1)c1cc(-c2ccccn2)nc2c(Cl)cccc12 | i | 0.27 | . | . | . | . | . | .
CCN1CCN(c2cc(C(C)C)nc3c(-c4ccccc4)c(C)nn23)CC1 | i | . | 60%* | i | . | . | . | .
CC1CCCC/C1=N/Nc1ccc([N+](=O)[O-])cc1[N+](=O)[O-] (configuration not stated) | i | 0.38 | . | . | . | . | . | .
Cn1c(CNc2ccc(Cl)cc2)nnc1SCc1ccccc1 | i | . | . | . | . | . | . | .
O=C(CCc1nnc2ccc(NCc3ccco3)nn12)N1CCN(c2ccc(F)cc2)CC1 | i | . | . | . | . | . | . | .
COc1ccc(NC(=O)CSCC(=O)Nc2cc(Cl)ccc2N2CCCC2)cc1 | i | 7.1* | i | i | -7 | 66* | 6.3* | -44 | KCNQ2 W236L pot=i
CCOC(=O)c1cnc2c(OC)cccc2c1Oc1ccccc1 | i | . | 48%* | i | . | . | . | .
CC(C)CCNC(=O)CN(Cc1ccccc1)C(=O)CCC(=O)Nc1ccccn1 | i | . | . | . | . | . | . | .
CC(C)(C)c1ccc(-n2ncc3c2CCCC3NC(=O)CCCn2cncn2)cc1 (configuration not stated) | i | 1.2 | . | . | . | . | . | .
Cc1cc(OC(C)C(=O)NNC(=O)Nc2ccc(F)cc2F)cc(C)c1Cl (configuration not stated) | i | 7.5* | i | i | -4 | -11 | -3 | -29 | KCNQ2 W236L pot=i
COc1cc(CNC2CCCC2)cc(Cl)c1OCc1ccccc1Cl | i | . | 31%* | i | . | . | . | .
COc1ccc(CCNc2cc(C)nc3c(-c4ccccc4)cnn23)cc1OC | i | . | . | . | . | . | . | .
COc1ccc(OC)c(NC(=O)Nc2c(O)ccc3ccccc23)c1 | i | 7.8* | . | . | -21 | -40 | -11 | -72
COc1ccc(C(C(=O)NC(C)(C)C)N(C(=O)CCC(=O)Nc2cc(C)on2)c2cccc(F)c2)cc1 (configuration not stated) | i | 5.6* | i | i | -21 | -6 | -27 | -30
CN(C)C(=O)c1cc(F)ccc1Sc1cc(Cl)ccc1Cl | i | . | 47%* | i | . | . | . | .
COc1cc(Br)cc(/C=N/NC(=O)Cc2ccccc2)c1O | i | 5.3* | i | 72%* | -10 | -18 | 8.0* | -36 | KCNQ2 W236L pot=i
CNS(=O)(=O)/C=C/c1ccccc1 | i | 16* | i | i | -4 | -28 | -16 | -33
CCc1nnc(N2C(=N)SCC2=O)s1 | i | . | . | . | . | . | . | .
N#Cc1cccc(NC(=O)CN2CCN(Cc3ccccc3)CC2)c1 | i | . | . | . | . | . | . | .
O=C(CC1CCCC1)N1CCCC(Nc2ccc(F)cc2)C1 (configuration not stated) | i | 1.5 | . | . | . | . | . | .
CC[n+]1c(/C=C/c2ccc(OC)c(OC)c2)ccc2ccccc21 | i | . | . | . | . | . | . | .
COc1ccc(/C(C)=N/NC(=O)Cc2ccc(Cl)cc2)cc1 | i | 1.6 | . | . | . | . | . | .
NCCCC[C@H](N)c1nnc([C@H](CCC(=O)O)NC(=O)C2CCNCC2)o1 | i | 0.43 | . | . | . | . | . | .
Oc1c(Cl)cc(Cl)cc1CNc1ccccn1 | i | . | . | . | . | . | . | .
